Assay [1] in a line: qHTS assay to identify small molecule antagonists of the glucocorticoid receptor (GR) signaling pathway - cell viability counter screen (AID 720693). Also: nearly all actives have a fitted effect of over 55% in size. For orientation: qHTS replaces the single test concentration by a dilution series.
Assay [2] in a line: qHTS assay to identify small molecule antagonists of the androgen receptor (AR) signaling pathway - cell viability counter screen (AID 743033; also: nearly all actives have a fitted effect of over 45% in size).
A short description of assay [3]: qHTS assay to identify small molecule antagonists of the androgen receptor (AR) signaling pathway using the MDA cell line - cell viability counter screen (AID 743041; also: nearly all actives have a fitted effect of over 45% in size). The essentials:
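Compound exposure lasted 16 h at 37C in MDA-kb2 AR-luc cells stimulated with R1881. Protease-based CellTiter-Fluor reagent was applied for the final 30 min and fluorescence measured.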

Assay [4] in a line: qHTS assay to identify small molecule antagonists of the thyroid receptor (TR) signaling pathway - cell viability counter screen (AID 743064). Also: nearly all actives have a fitted effect of over 50% in size. Also: potency is read from the fitted curve at half-maximal effect. In a few lines: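 In rat pituitary GH3.TRE-Luc reporter cells co-exposed to compound and 1 nM T3 for 23.5 h, cytotoxicity was assessed with CellTiter-Fluor in the same wells, read by fluorescence.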
In assay [5] the test system is thyroid hormone receptor (rat, GH3 cells). As to the kind of experiment: qHTS assay to identify small molecule agonists of the thyroid receptor (TR) signaling pathway (AID 743066; calls by dose curve).
In assay [6] the target is Estrogen receptor (Homo sapiens) (UniProt P03372). As to the kind of experiment: qHTS assay to identify small molecule antagonists of the estrogen receptor alpha (ER-alpha) signaling pathway (AID 743069; active = well fitted curve in the direction sought with a large enough effect in the signal ratio in the repeat runs, not every such curve was filed as active; the % refers to the signal ratio). In a few lines: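 In this cell-based reporter format, GripTite HEK293 cells harbouring ER-alpha-UAS-bla were grown overnight with 2% charcoal-stripped FBS, dosed with DMSO-dissolved compounds, then challenged with 17beta-estradiol. After 18 hr at 37C, beta-lactamase activity was detected by FRET fluorescence.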
Chain of Estrogen receptor (Homo sapiens) (P03372 whole entry, looked up): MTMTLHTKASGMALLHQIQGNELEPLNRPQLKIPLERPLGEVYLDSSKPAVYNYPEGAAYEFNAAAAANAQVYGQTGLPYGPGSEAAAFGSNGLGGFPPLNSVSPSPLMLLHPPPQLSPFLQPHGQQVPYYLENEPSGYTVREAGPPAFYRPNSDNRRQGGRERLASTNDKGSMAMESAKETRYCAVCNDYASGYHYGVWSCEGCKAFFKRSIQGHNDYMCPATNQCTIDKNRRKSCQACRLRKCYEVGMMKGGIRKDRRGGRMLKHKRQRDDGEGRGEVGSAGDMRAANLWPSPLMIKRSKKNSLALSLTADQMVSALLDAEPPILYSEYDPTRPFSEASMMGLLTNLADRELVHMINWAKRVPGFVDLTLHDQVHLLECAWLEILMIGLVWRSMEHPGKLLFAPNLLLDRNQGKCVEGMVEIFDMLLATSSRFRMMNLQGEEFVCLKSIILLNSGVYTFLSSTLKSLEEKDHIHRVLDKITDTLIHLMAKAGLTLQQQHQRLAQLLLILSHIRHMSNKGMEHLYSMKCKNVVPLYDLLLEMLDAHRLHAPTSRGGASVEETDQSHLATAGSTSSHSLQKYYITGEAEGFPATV

Assay [7] in a line: qHTS assay to identify small molecule antagonists of the estrogen receptor alpha (ER-alpha) signaling pathway - cell viability counter screen (AID 743074; calls by dose curve; also: nearly all actives have a fitted effect of over 45% in size).
The target of assay [8] is Estrogen receptor (Homo sapiens) (UniProt P03372). As to the kind of experiment: qHTS assay to identify small molecule agonists of the estrogen receptor alpha (ER-alpha) signaling pathway (AID 743075; calls by dose curve).
Assay [9] shares this target. As to the kind of experiment: qHTS assay to identify small molecule agonists of the estrogen receptor alpha (ER-alpha) signaling pathway using the BG1 cell line (AID 743079). Also: nearly all actives have a fitted effect of over 20% in size. Also: potency is read from the fitted curve at half-maximal effect.
The nature of assay [10]: qHTS assay to identify small molecule antagonists of the estrogen receptor alpha (ER-alpha) signaling pathway using the BG1 cell line (AID 743080; calls by dose curve;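 also: BG1 cells stimulated with 17beta-estradiol alongside compound; series mostly up to about 70 µM; nearly all actives have a fitted effect of over 25% in size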). The essentials:
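After 5 days in phenol-red-free 10% charcoal-stripped FBS medium, BG1-Luc-4E2 cells were seeded, left 24 h at 37 C, co-treated with compounds and 17beta-estradiol for 21.5 h, then assayed for viability and luciferase.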

The nature of assay [11]: qHTS assay to identify small molecule antagonists of the estrogen receptor alpha (ER-alpha) signaling pathway using the BG1 cell line - cell viability counter screen (AID 743081).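 Also: compound given together with 17beta-estradiol as the ER stimulus; nearly all actives have a fitted effect of over 45% in size.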 Also: potency is read from the fitted curve at half-maximal effect.
Assay [12] can be described thus: qHTS assay for identifying genotoxic compounds that show differential cytotoxicity against isogenic chicken DT40 cell lines with known DNA damage response pathways - Rev3 mutant cell line (AID 743014). Also: nearly all actives have a fitted effect of over 55% in size. Also: potency is read from the fitted curve at half-maximal effect.
Assay [13] in a line: qHTS assay for identifying genotoxic compounds that show differential cytotoxicity against isogenic chicken DT40 cell lines with known DNA damage response pathways - Rad54/Ku70 mutant cell line (AID 743015). Also: nearly all actives have a fitted effect of over 60% in size. Also: potency is read from the fitted curve at half-maximal effect.
The next assay deals with Aromatase (Homo sapiens) (UniProt P11511). As to the kind of experiment: qHTS assay to identify aromatase inhibitors (AID 743083). Also: series mostly up to about 70 µM; nearly all actives have a fitted effect of over 55% in size.
Chain of Aromatase (Homo sapiens) (P11511 whole entry, looked up): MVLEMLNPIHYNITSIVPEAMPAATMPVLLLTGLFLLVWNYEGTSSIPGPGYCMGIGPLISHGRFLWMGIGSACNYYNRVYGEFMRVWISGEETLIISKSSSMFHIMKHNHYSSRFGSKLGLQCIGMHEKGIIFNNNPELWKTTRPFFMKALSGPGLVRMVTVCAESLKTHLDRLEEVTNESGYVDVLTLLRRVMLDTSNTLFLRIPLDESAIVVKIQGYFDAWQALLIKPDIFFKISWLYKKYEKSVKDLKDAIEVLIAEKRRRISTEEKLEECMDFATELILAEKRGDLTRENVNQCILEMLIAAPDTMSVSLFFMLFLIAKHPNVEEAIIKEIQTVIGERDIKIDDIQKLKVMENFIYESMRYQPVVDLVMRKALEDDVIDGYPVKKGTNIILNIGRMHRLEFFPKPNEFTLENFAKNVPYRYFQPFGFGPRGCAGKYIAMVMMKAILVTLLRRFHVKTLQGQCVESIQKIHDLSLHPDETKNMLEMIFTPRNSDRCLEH
The nature of assay [14]: qHTS assay to identify small molecule antagonists of the thyroid receptor (TR) signaling pathway (AID 743065). Also: series mostly up to about 70 µM; nearly all actives have a fitted effect of over 55% in size. The essentials:
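GH3.TRE-Luc rat pituitary cells (two TREs driving luciferase) were dosed with compound, then stimulated with 1 nM T3 (final) for 23.5 h at 37 C. ONE-Glo luminescence was the read-out, with CellTiter-Fluor fluorescence as the cytotoxicity counter-screen.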

A short description of assay [15]: qHTS assay for identifying genotoxic compounds that show differential cytotoxicity against isogenic chicken DT40 cell lines with known DNA damage response pathways - wild type cell line (AID 743012). Also: potency is read from the fitted curve at half-maximal effect; nearly all actives have a fitted effect of over 60% in size. In a few lines: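 Luminescent ATP viability signal (CellTiter-Glo, 30 min RT) recorded after wild type DT40 cells were incubated with compounds for 40 h at 37 C/5% CO2.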

For assay [16], the target named is Androgen receptor (Homo sapiens) (UniProt P10275). As to the kind of experiment: qHTS assay to identify small molecule agonists of the androgen receptor (AR) signaling pathway (AID 743036; active = well fitted activation curve with a large enough effect in the signal ratio in the repeat runs, with a control signal flat, not every such curve was filed as active; the % refers to the signal ratio). The essentials: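 Cell-based FRET reporter assay: HEK293 line with a UAS-beta-lactamase construct, compounds added in DMSO, 16 h exposure at 37C, then 2 h substrate step at room temperature and fluorescence intensity read.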
Chain of Androgen receptor (Homo sapiens) (P10275 whole entry, looked up): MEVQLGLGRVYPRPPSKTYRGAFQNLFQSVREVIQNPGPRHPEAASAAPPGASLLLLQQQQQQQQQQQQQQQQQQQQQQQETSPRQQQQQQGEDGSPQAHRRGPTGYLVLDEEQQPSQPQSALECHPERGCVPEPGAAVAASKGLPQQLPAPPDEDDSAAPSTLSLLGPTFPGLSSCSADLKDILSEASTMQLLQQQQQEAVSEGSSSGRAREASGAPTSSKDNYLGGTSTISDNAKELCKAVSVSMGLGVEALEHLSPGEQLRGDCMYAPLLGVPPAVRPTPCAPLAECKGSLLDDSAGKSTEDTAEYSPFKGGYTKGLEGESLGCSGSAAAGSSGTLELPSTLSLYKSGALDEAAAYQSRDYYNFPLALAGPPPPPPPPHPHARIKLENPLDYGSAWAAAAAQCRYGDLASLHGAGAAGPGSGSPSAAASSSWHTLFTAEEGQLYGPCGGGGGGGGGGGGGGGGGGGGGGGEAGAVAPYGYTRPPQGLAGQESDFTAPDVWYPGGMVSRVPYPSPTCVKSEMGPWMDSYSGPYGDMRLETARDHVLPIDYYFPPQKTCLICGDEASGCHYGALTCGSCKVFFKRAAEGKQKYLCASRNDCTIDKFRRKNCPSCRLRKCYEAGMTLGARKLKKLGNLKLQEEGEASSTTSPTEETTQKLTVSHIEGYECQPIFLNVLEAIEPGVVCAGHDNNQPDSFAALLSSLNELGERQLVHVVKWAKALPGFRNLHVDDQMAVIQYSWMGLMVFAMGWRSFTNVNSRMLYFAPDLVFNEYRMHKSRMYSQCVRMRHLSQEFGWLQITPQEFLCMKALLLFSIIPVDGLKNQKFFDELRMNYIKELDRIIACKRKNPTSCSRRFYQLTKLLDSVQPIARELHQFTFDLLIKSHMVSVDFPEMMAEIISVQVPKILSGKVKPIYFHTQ

The target is the same in assay [17]. As to the kind of experiment: qHTS assay to identify small molecule agonists of the androgen receptor (AR) signaling pathway using the MDA cell line (AID 743040; also: nearly all actives have a fitted effect of over 20% in size). The essentials:
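Testing was done with the MDA-kb2 AR-luc line, a human breast carcinoma stably transfected with MMTV-luciferase containing AR and GR response elements. Cells were exposed 16 h at 37C before ONE-Glo luminescence detection.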

The target is the same in assay [18]. As to the kind of experiment: qHTS assay to identify small molecule antagonists of the androgen receptor (AR) signaling pathway using the MDA cell line (AID 743042; also: nearly all actives have a fitted effect of over 55% in size). In a few lines: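 MDA-kb2 breast carcinoma cells carrying MMTV-luciferase (AR/GR responsive) were co-treated with compounds and the agonist R1881 for 16 h at 37C. Inhibition read as ONE-Glo luminescence; CellTiter-Fluor fluorescence measured in parallel for cytotoxicity.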

Results filed as inconclusive are left out. More than one record can exist for a structure, and the calls need not agree. Active and inactive are the calls of the source. Unless noted, calls follow the shape of the dose curve; as a rule, active = well fitted curve in the direction sought with a large enough effect in the repeat runs; inconclusive = weak or mixed curves; inactive = no such curve, though single readings can be large; an effect the other way counts as inactive or inconclusive. Positions of bridges follow the written chain, without caps; N, C: chain ends. Non-standard residues stand in square brackets, D forms with d. Residues, ends and D or L forms follow the SMILES beside them. *: point of attachment. Dab(CH2SO3H) = N[C@@H](CCNCS(=O)(=O)O)C(=O)O; X3 = CC[C@@H](C)CCCCC(=O)*; Dab = NCC[C@H](N)C(=O)O

With `CC(C)[N+]1(C)[C@@H]2CC[C@H]1CC(OC(=O)C(CO)c1ccccc1)C2` (some centres undefined), the Potency entry in assay [1], in assay [2], in assay [3], in assay [4], in assay [5] and in assay [6] was “inactive” each time. Further, the Potency entry in assay [7], in assay [8], in assay [10] and in assay [11] was “inactive” in each case. Also, in [9], the Potency was 26.6 µM (active) and inactive.
For `CCN(CC)CC#CCOC(=O)C(O)(c1ccccc1)C1CCCCC1` (centres undefined), the Potency entry (in assay [1]; in [2]; in assay [3]; in assay [5]; in assay [7]; in the assay with Aromatase (Homo sapiens)) was “inactive” each time. Moreover, the Potency was 13.3 µM (active) in assay [12], 26.6 µM (active) in assay [13], 13.3 µM (active) in assay [4] and 9.44 µM (active) in [11].
Regarding `NC(=O)[C@@H]1C[C@]2(NC(=O)NC2=O)c2cc(F)ccc2O1`, the Potency result in assay [1], in [13], in assay [2], in assay [3], in assay [4] and in [14] was “inactive” in each case. In addition, the Potency entry in [5], in [6], in assay [7], in assay [8], in assay [9] and in assay [10] was “inactive” each time. Further, the Potency result (in assay [11]; with Aromatase (Homo sapiens)) was “inactive” throughout.
With `CC(C)(C)c1ccc2c(S(=O)(=O)O)c(C(C)(C)C)ccc2c1`, the Potency result in [1], in assay [13], in assay [2], in [3], in assay [4] and in assay [5] was “inactive” throughout. Moreover, the Potency entry in [6], in assay [7], in assay [8], in assay [9], in assay [10] and in [11] was “inactive” throughout. In addition, in the assay with Aromatase (Homo sapiens), the Potency result was “inactive”.
Take `C=CC1=C(C(=O)O)N2C(=O)[C@@H](NC(=O)/C(=N/OCC(=O)O)c3csc(N)n3)[C@H]2SC1` (stereo in doubt): the Potency entry in assay [1], in assay [13], in assay [2], in assay [3], in assay [4] and in [14] was “inactive” in each case. Besides, the Potency entry in assay [5], in [6], in assay [7], in assay [8], in [9] and in assay [10] was “inactive” in each case. Besides, the Potency result (in assay [11]; with Aromatase (Homo sapiens)) was “inactive” in each case.
As for `CCC(O)c1ccccc1` (centres undefined), the Potency entry in assay [1], in assay [12], in assay [13], in assay [3], in assay [4] and in [6] was “inactive” in each case. The Potency entry (in assay [8]; in assay [9]; in [10]; in assay [11]; with Aromatase (Homo sapiens)) was “inactive” in each case.
In the case of `CN(C)CCC(O)(c1ccccc1)c1ccccc1Cl` (centres undefined), the Potency result in [1], in [2], in [3], in assay [5], in assay [6] and in [7] was “inactive” each time. Besides, the Potency entry (in assay [8]; in assay [9]; in [10]; with Aromatase (Homo sapiens)) was “inactive” in each case.
With `CC[C@@H](C)CCCCC(=O)N[C@@H](CCNCS(=O)(=O)O)C(=O)N[C@H](C(=O)N[C@@H](CCNCS(=O)(=O)O)C(=O)N[C@H]1CCNC(=O)[C@H]([C@@H](C)O)NC(=O)[C@H](CCNCS(=O)(=O)O)NC(=O)[C@H](CCNCS(=O)(=O)O)NC(=O)[C@H](CC(C)C)NC(=O)[C@@H](CC(C)C)NC(=O)[C@H](CCNCS(=O)(=O)O)NC1=O)[C@@H](C)O` (X3-[Dab(CH2SO3H)]T[Dab(CH2SO3H)][Dab][Dab(CH2SO3H)][dL]L[Dab(CH2SO3H)][Dab(CH2SO3H)]T; lactam 4-C), the Potency in assay [15] was 23.7 µM (active); in [12], 23.7 µM (active); in assay [13] it was 18.8 µM (active). The Potency result in [16], in assay [17], in assay [3], in assay [18], in assay [14] and in [5] was “inactive” in each case. Further, the Potency entry in [6], in assay [7], in [8], in assay [9], in assay [10] and in assay [11] was “inactive” throughout. The Potency result in the assay with Aromatase (Homo sapiens) is “inactive”.

The values are drawn from PubChem BioAssay (Tox21).
